TGFb inhibitor: blocks TGF-b signaling; HepG2 CAGA-GFP TGF-b/SMAD3 reporter, GFP fluorescence, 18 h; TGF-beta stimulated, 500 pg/mL final; Potency, µM (doses to about 46.1 µM), without a hit: at the highest dose activity, negative = inhibition, hits mostly inhibitors; 410,000 compounds, 1.2% hits; further: on the % scale 0 is the no-effect control and ±100 the full control effect; nearly all actives have a fitted effect of over 65% in size
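TGF-beta reporter screen: HEPG2 CAGA-GFP, 1% FBS, 500 pg/mL TGF-beta final, 18 h; per-cell GFP summed per well; curves fitted and categorized by class.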
HepG2 viability: kills HepG2 cells in TGF-b inhibitor counter-screen; HepG2 CAGA-GFP viability, ATP luminescence, 18 h; Potency, µM (highest dose often 46.1 µM), for inactives: top-dose activity change, negative = cytotoxicity, actives largely listed as cytotoxic; 410,000 compounds, 0.76% hits; AID 588856
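HepG2 CAGA-GFP cells (1000/well, DMEM with 1% FBS) received compound, then TGF-beta at 500 pg/mL final, and were incubated 18 hours at 37 degrees C. Viability was read by CellTiter-Glo luminescence. Media-only wells were set as complete cell-killing and DMSO as no toxicity.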
HT1080-NT tox: kills 2HG-producing HT-1080-NT fibrosarcoma cells; 360,000 compounds, 1.6% hits; Potency, µM (titrated, usually from 46.1 µM), for inactives: top-dose activity, negative = less viability, most hits filed as cytotoxic; HT-1080-NT fibrosarcoma viability, CellTiter-Glo ATP luminescence, 48 h;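 further: NT is the 2HG producing partner of a matched IDH1 knockdown line; 0% = DMSO-treated cells and -100% = media-only wells without cells; nearly all actives have a fitted effect of over 55% in size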
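HT-1080-NT; 750 cells/well; 5% FBS RPMI; 48 h compound, 37 degrees C; CellTiter-Glo luminescence; curve fitting and curve-class assignment.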
TDP1 cell noCPT: qHTS for Inhibitors of human tyrosyl-DNA phosphodiesterase 1 (TDP1): qHTS in cells in absence of CPT | AID 686978, 2013 | Potency, µM (series often up to 46.2 µM), without a hit: at the top dose activity change, negative = growth inhibition, most hits filed as inhibitors | 420,000 compounds, 15% hits | DT40 Tdp1-/- hTDP1 cells, no CPT, ATP luminescence, 48 h; further: on the % scale 0 is the no-effect control and ±100 the full control effect; nearly all actives have a fitted effect of over 55% in size
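No-CPT arm: Tdp1-/-;hTDP1 DT40 cells (400/well) plus compounds, incubated ≥48 hr at 37 °C. Readout CellTiter-Glo luminescence.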
TDP1 cell CPT: growth inhibition of DT40 Tdp1-/-;hTDP1 cells with camptothecin (screen for TDP1 inhibitors) | chicken DT40 Tdp1-/-;hTDP1 cells + 20 nM CPT, ATP luminescence, 48 h | Potency, µM (series often up to 46.2 µM), without a hit: at the highest dose activity change, negative = growth inhibition, actives largely listed as inhibitors | 420,000 compounds, 12% hits; further: on the % scale 0 is the no-effect control and ±100 the full control effect; nearly all actives have a fitted effect of over 55% in size
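Chicken DT40 Tdp1-/- cells stably complemented with human TDP1 were seeded at 400 cells/well in medium containing 20 nM camptothecin, exposed to pin-transferred compounds, and grown at 37 °C for at least 48 hr. Viability was read as ATP luminescence.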
HT1080 IDH1KD tx: kills HT-1080 cells with IDH1 knockdown. HT-1080 IDH1 knockdown viability, ATP luminescence, 48 h. Potency, µM (titrated, usually from 46.1 µM), for the others: at the top dose activity, negative = toxicity, actives largely listed as cytotoxic. 360,000 compounds, 2% hits. AID 686971;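 further: 0% = DMSO wells and -100% = cell-free medium wells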
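Cytotoxicity counter-line: IDH1KD HT-1080, 48 h, CellTiter-Glo. Curves classed by r2, magnitude and activity.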
* = called active by the depositor; ! = not active in a repeat. This is a sample that favours compounds with a hit; in the whole collection about 17% have one here. The call rests on the fitted dose curve; in most records, active means well fitted curve in the direction sought with a large enough effect; inconclusive means small, poorly fitted or top-dose-only effect, or another doubt; inactive means no such curve, though single readings can be large; an effect the other way counts as inactive or inconclusive. Potency means the concentration at half of the fitted maximal effect.

Results for Cc1ccc(NC(=O)CCSc2nc(-c3ccc4c(c3)OCO4)cc(C(F)(F)F)n2)cc1 ?
TGFb inhibitor: 7%; HepG2 viability: -3%

What do the screens show for `CC1CN(Cc2ccccc2)c2ccccc2NC1=S` (stereo unspecified)?
TGFb inhibitor: -8%; HepG2 viability: -9%; HT1080-NT tox: 14%; TDP1 cell noCPT: inconclusive; TDP1 cell CPT: -30%; HT1080 IDH1KD tx: 19%

How did COc1ccc(-c2csc(C(C)(O)c3ccccc3)n2)cn1 (stereo unspecified) do in these assays?
TGFb inhibitor: 0%; HepG2 viability: -16%; HT1080-NT tox: -2%; TDP1 cell noCPT: inconclusive; TDP1 cell CPT: inconclusive; HT1080 IDH1KD tx: -14%

How did CC1CC(C)CN(C(=O)C(C)N2CCN(S(=O)(=O)c3ccc(Br)s3)CC2)C1 (stereo unspecified) do in these assays?
TGFb inhibitor: inconclusive; HepG2 viability: -1%; HT1080-NT tox: 3%; TDP1 cell noCPT: inconclusive; TDP1 cell CPT: inconclusive; HT1080 IDH1KD tx: 2%

How did COC(=O)c1ccc2nc(-c3ccc(OC)c(OC)c3)c(Cc3ccsc3)n2c1 do in these assays?
TGFb inhibitor: -6%; HepG2 viability: -11%; HT1080-NT tox: 13%; TDP1 cell noCPT: 23µM*; TDP1 cell CPT: 16µM*; HT1080 IDH1KD tx: -7%

What do the screens show for `O=S(=O)(Nc1cccc(-c2ccc(N3CCOCC3)nn2)c1)c1cc(Cl)ccc1Cl`?
TGFb inhibitor: -1%; HepG2 viability: -19%; HT1080-NT tox: -19%; TDP1 cell noCPT: inconclusive; TDP1 cell CPT: -4%; HT1080 IDH1KD tx: -21%

What do the screens show for `N#Cc1cccc(NC(=S)Nc2ccccc2)c1`?
TGFb inhibitor: -27%; HepG2 viability: -4%; HT1080-NT tox: 9%; TDP1 cell noCPT: -27%; TDP1 cell CPT: -15%; HT1080 IDH1KD tx: 15%

What do the screens show for `CONC(=O)C1CCN(C(=O)OCc2ccccc2)CC1`?
TGFb inhibitor: 25%; HepG2 viability: -19%; HT1080-NT tox: 14%; TDP1 cell noCPT: 3%; TDP1 cell CPT: 7%; HT1080 IDH1KD tx: 14%

Results for COc1ccc2c(c1)CC(C(=O)NCCN1CCN(c3cccc(Cl)c3)CC1)CO2 (stereo unspecified) ?
TGFb inhibitor: -10%; HepG2 viability: -26%; TDP1 cell noCPT: 15µM*; TDP1 cell CPT: 16µM*

What do the screens show for `COc1ccccc1-c1nc(C#N)c(N2CCN(C(c3ccccc3)c3ccccc3)CC2)o1`?
TGFb inhibitor: -8%; HepG2 viability: -19%; HT1080-NT tox: 8%; TDP1 cell noCPT: 23µM*; TDP1 cell CPT: 16µM*; HT1080 IDH1KD tx: 0%

How did O=C(Nc1ccc(F)c(Cl)c1)C1CCCN(S(=O)(=O)c2cccc3nsnc23)C1 (stereo unspecified) do in these assays?
TGFb inhibitor: inconclusive; HepG2 viability: -39%; TDP1 cell noCPT: 23µM*; TDP1 cell CPT: 16µM*

What do the screens show for `CC(=O)c1cccc(NC(=O)COC(=O)c2ccccc2OCc2cccc(Br)c2)c1`?
HT1080-NT tox: -5%; TDP1 cell noCPT: -22%; TDP1 cell CPT: -21%; HT1080 IDH1KD tx: 2%

How did O=C(NCCCN1CCOCC1)c1cc(-c2cccs2)on1 do in these assays?
TGFb inhibitor: -21%; HepG2 viability: 0%; HT1080-NT tox: inconclusive; TDP1 cell noCPT: inconclusive; TDP1 cell CPT: -20%; HT1080 IDH1KD tx: 11µM*

What do the screens show for `Cc1ccc(NC(=O)c2c(-c3c(F)cccc3Cl)noc2C)cc1F`?
TGFb inhibitor: -7%; HepG2 viability: -21%; HT1080-NT tox: -15%; TDP1 cell noCPT: inconclusive; TDP1 cell CPT: -14%; HT1080 IDH1KD tx: -11%

How did Cc1nc2ccc(NS(=O)(=O)c3cccc([N+](=O)[O-])c3)cc2s1 do in these assays?
TGFb inhibitor: 0%; HepG2 viability: 1%; HT1080-NT tox: -19%; TDP1 cell noCPT: 15µM*; TDP1 cell CPT: 18µM*; HT1080 IDH1KD tx: -16%

What do the screens show for `O=C1NC[C@H](CCCCN2C[C@H](Cc3ccc(O)cc3)N(CCc3ccccc3)C(=O)C2=O)N(CC2CCCCC2)C1=O`?
HT1080-NT tox: 18%; TDP1 cell noCPT: -4%; TDP1 cell CPT: 30%; HT1080 IDH1KD tx: 15µM*

Results for COc1ccc(-n2c(O)c(/C=N/NS(=O)(=O)c3cc(C)ccc3C)c3ccccc3c2=O)cc1OC ?
TGFb inhibitor: 19%; HepG2 viability: 0%; HT1080-NT tox: -14%; TDP1 cell noCPT: 16µM*; TDP1 cell CPT: 21µM*; HT1080 IDH1KD tx: -1%

Results for CCCCn1nnnc1C(c1ccccc1)N1CCN(c2ncc(C(F)(F)F)cc2Cl)CC1 (stereo unspecified) ?
HT1080-NT tox: -14%; TDP1 cell noCPT: 18µM*; TDP1 cell CPT: inconclusive; HT1080 IDH1KD tx: -21%

How did O=c1cc(-c2ccccc2Cl)oc2c(NS(=O)(=O)c3cc(Cl)cc(Cl)c3O)ccc(O)c12 do in these assays?
TGFb inhibitor: 6.3µM*; HepG2 viability: 10µM*; HT1080-NT tox: 3.3µM*; TDP1 cell noCPT: 12µM*; TDP1 cell CPT: 9.2µM*; HT1080 IDH1KD tx: inconclusive

Results for Cc1ccc(NC2=NC3(CCCC3)N=C(N)N2)c(C)c1 ?
TGFb inhibitor: 8%; HepG2 viability: -1%; HT1080-NT tox: 18µM*; TDP1 cell noCPT: 3.7µM*; TDP1 cell CPT: 2.9µM*; HT1080 IDH1KD tx: 16µM*

Results for OC(c1ccc(-c2ccccc2)cc1)c1ncc(-c2ccccc2)[nH]1 (stereo unspecified) ?
TGFb inhibitor: 7%; HepG2 viability: -16%; HT1080-NT tox: -18%; TDP1 cell noCPT: inconclusive; TDP1 cell CPT: inconclusive; HT1080 IDH1KD tx: inconclusive

Results for Cn1nc(C(=O)NC2CCCCC2)c2c1-c1ccccc1SC2 ?
TGFb inhibitor: -3%; HepG2 viability: -2%; HT1080-NT tox: -1%; TDP1 cell noCPT: inconclusive; TDP1 cell CPT: 26µM*; HT1080 IDH1KD tx: 10%

Results for OCc1c[nH]c2ccccc12 ?
TGFb inhibitor: -17%; HepG2 viability: -31%; HT1080-NT tox: 7%; TDP1 cell noCPT: 39µM*!; TDP1 cell CPT: 17µM*!; HT1080 IDH1KD tx: -3%

What do the screens show for `CCOc1cccc2sc(N(Cc3cccnc3)C(=O)c3ccc(C#N)cc3)nc12`?
TGFb inhibitor: inconclusive; HepG2 viability: -33%; TDP1 cell noCPT: 23µM*; TDP1 cell CPT: 18µM*

High-throughput results from PubChem.
